We go through 46 molecules from the supplement of paper PMC8183993.

Where “and” joins values, the source holds several entries; their conditions need not be identical. Identical values can stand only once. Counter-ions that a name gives are not always drawn. ± gives the standard deviation of the averaged measurements. Whole data set: some 3,200 compounds, median “nuclei count (viability) relative to DMSO” near 99, cut for the lowest 2% near 16. This is one part of a sample in which the lowest values are shown more often than they occur.

The test system of the test is U2OS. The test is described as follows: nuclei count (viability) relative to DMSO (% of DMSO); higher = more viable cells. As to conditions: 10 µM; 24 h. The method, then:
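Primary image-based screen in U2OS cells: compounds at 10 uM for 24 h, then a 1 h o-propargyl-puromycin (OPP) pulse, click labelling, and high-throughput microscopy. Mean cytoplasmic OPP intensity and nuclei count were normalised to DMSO wells within each plate (DMSO = 100) and averaged over triplicate plates.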
As to `O=C(c1cc(O)c(O)c(O)c1)c1ccc(O)c(O)c1O` [Exifone], the nuclei count is 94.1. The value for `COc1ccccc1N1CCN(CCN(C(=O)C2CCCCC2)c2ccccn2)CC1` was 101; that for `Cn1nc(C(C)(C)C)cc1C(=O)N[C@@H](Cc1cccc(Cl)c1)C(=O)NCC#N` [Cathepsin Inhibitor 1] was 107. As for `CC(C)c1cc(C(C)C)c(CC(=O)NS(=O)(=O)Oc2c(C(C)C)cccc2C(C)C)c(C(C)C)c1` [Avasimibe (CI-1011)], the figure is 99.4; as for `NC(N)=S` [Thiourea], 103; as for `Nc1nc(N)c2nc(-c3cccc(O)c3)cnc2n1`, 94.7 ± 4.5.

`c1ccc2sc(N3CCN(Cc4ccc5c(c4)OCO5)CC3)nc2c1` [2-[1-(4-Piperonyl)piperazinyl]benzothiazole] showed a nuclei count of 111.

Consider `CC(C)C[C@H](NC(=O)[C@H](CCc1ccccc1)NC(=O)CN1CCOCC1)C(=O)N[C@@H](Cc1ccccc1)C(=O)N[C@@H](CC(C)C)C(=O)[C@@]1(C)CO1` [Carfilzomib (PR-171)], for which the nuclei count is 7.25. The value for `C[C@H](N[C@@H](CCc1ccccc1)C(=O)O)C(=O)N1CCC[C@H]1C(=O)O` [Enalaprilat dihydrate] was 94.3; that for `CC(C)c1nc(CN(C)C(=O)N[C@@H](CCN2CCOCC2)C(=O)N[C@H](CC[C@H](Cc2ccccc2)NC(=O)OCc2cncs2)Cc2ccccc2)cs1` [Cobicistat (GS-9350)] was 96.2. The value for `CC1OC2(CS1)CN1CCC2CC1` (stereo unspecified) [Cevimeline hydrochloride] was 101; that for `Cc1ccc(C(=O)c2cc(/C=C/C(=O)NO)n(C)c2)cc1` was 92.7; that for `CN(Cc1ccccc1)C(=O)[C@H](Cc1ccc2ccccc2c1)NC(=O)[C@@H]1C[C@@H](O)CN1C(=O)c1cn(C)c2ccccc12` was 98. For the molecule `Cc1cc2c(cc1C1(c3ccc(C(=O)O)cn3)CC1)C(C)(C)CCC2(C)C`, the nuclei count is 102. As for `CCc1cncnc1N1CCN(Cc2nc3ccc(C(F)(F)F)cc3[nH]2)CC1`, the figure is 99.88 ± 0.89; as for `Cc1nc2ccc(NC(=O)Nc3ccnc4cccnc34)cc2o1`, 99.6. Molecule `NC(=O)Nc1cc(-c2cccc(F)c2)sc1C(=O)N[C@H]1CCCNC1` showed a nuclei count of 7.62. As for `NC(=O)Nc1sc(-c2ccc(F)cc2)cc1C(N)=O`, the figure is 47 ± 0.38; as for `Cc1c(C(=O)NC2CCCCC2)sc2nc3ccc(N)cc3n12`, 99.5; as for `Cc1ccc2c(c1)C(=O)C1(O)CCN(c3ccccc3)C1=N2` (stereo unspecified) [(?)-Blebbistatin], 96.3. As for `CC(C(=O)Nc1cccc(/N=C/c2c(O)ccc3ccccc23)c1)c1ccccc1` (stereo unspecified) [Salermide], the figure is 101; as for `Cc1cc(/C=C/c2ccc3cc(N(C)C)ccc3[n+]2C)c(C)n1-c1ccccc1` [Pyrvinium pamoate], 6.32; as for `CN1CCN(CCc2ccc(Cl)c(Cl)c2)CC1` [BD 1063 dihydrochloride], 104. Molecule `OC(c1ccccc1)C1CCN(CCc2ccccc2)CC1` (stereo unspecified) registered a nuclei count of 99.4.

In turn, `NS(=O)(=O)c1cccc2c1c([N+](=O)[O-])cc1nc(O)c(O)nc12` gave a nuclei count of 98.7. Take `NS(=O)(=O)c1cccc2c1c([N+](=O)[O-])cc1nc(O)c(O)nc12` [NBQX disodium salt]: the nuclei count came to 109. In turn, `CNC(=O)c1ccccc1Nc1nc(Nc2ccc(N3CCOCC3)cc2OC)ncc1Cl` gave a nuclei count of 38.9 ± 1.6. Consider `CCOc1cc(N2CCC(O)CC2)ccc1Nc1ncc2c(n1)N(C)c1ccccc1C(=O)N2C`, for which the nuclei count was 95.5. The value for `COc1cc(N2CCC(N)CC2)ccc1Nc1ncc(Cl)c(-c2c[nH]c3ccccc23)n1` was 7.03; that for `CN(C(=O)c1ccc(F)cc1C(F)(F)F)C1CCN(c2nnc(-c3ccnn3C)c3ccccc23)CC1` was 101; that for `C1=N/C2=N/c3ccc(OCCN4CCCC4)c(c3)COC/C=C/COCc3cccc(c3)C(=C1)N2` [Pacritinib (SB1518)] was 16.7. As for `Cn1c(CNc2ccc(C(=N)N)cc2)nc2cc(C(=O)N(CCC(=O)O)c3ccccn3)ccc21` [BIBR 953 (Dabigatran etexilate, Pradaxa)], the figure is 108. In turn, `N=C(N)NC(=N)Nc1ccccc1` [1-Phenylbiguanide hydrochloride] yielded a nuclei count of 95.6.

As for `Cn1cc(C2=C(c3ccc(Cl)cc3Cl)C(=O)NC2=O)c2ccccc21`, the nuclei count is 94.8 and 92.7. The value for `Cn1cc(C2=C(c3cn(CCCSC(=N)N)c4ccccc34)C(=O)NC2=O)c2ccccc21` [Ro 31-8220 Mesylate] was 29.7; that for `CN(C)CCCn1cc(C2=C(c3c[nH]c4ccccc34)C(=O)NC2=O)c2ccccc21` was 55.6 and 47.3; that for `Cn1cc(C2=C(c3cn(CCCSC(=N)N)c4ccccc34)C(=O)NC2=O)c2ccccc21` [Ro 31-8220 mesylate] was 10.6.

As to `O=C(O)CCC/C=C\C[C@@H]1CO[C@H](C(F)(F)F)O[C@@H]1c1ccccc1O`, the nuclei count turned out to be 102. The value for `O=C(O)CNC(=O)C(CS)Cc1ccccc1` (racemic) [DL-Thiorphan] was 113; that for `CNC(C)C1CCC(N)C(OC2C(N)CC(N)C(OC3OCC(C)(O)C(NC)C3O)C2O)O1` (stereo unspecified) [Gentamycin sulfate (Gentacycol)] was 79.5.

Molecule `CC(C)c1noc(N2CCC(COc3ccc(-c4ccc(S(C)(=O)=O)cc4)nc3)CC2)n1` yielded a nuclei count of 109. The value for `C=C(NC(=O)C(=C)NC(=O)c1csc(C2=N[C@@H]3c4csc(n4)[C@H]4NC(=O)c5csc(n5)[C@H]([C@](C)(O)[C@@H](C)O)NC(=O)[C@H]5CSC(=N5)/C(=C/C)NC(=O)[C@H]([C@@H](C)O)NC(=O)c5csc(n5)[C@]3(CC2)NC(=O)[C@H](C)NC(=O)C(=C)NC(=O)[C@H](C)NC(=O)[C@H]([C@@H](C)CC)N[C@@H]2C=Cc3c([C@H](C)O)cc(nc3[C@H]2O)C(=O)O[C@@H]4C)n1)C(N)=O` [Thiostrepton] was 16.2.

In turn, `CC(=O)OC[C@H]1O[C@@H]([S-])[C@H](OC(C)=O)[C@@H](OC(C)=O)[C@@H]1OC(C)=O.CCP(CC)CC.[Au+]` [Auranofin] had a nuclei count of 13.4. As for `CCN(C(=O)CO)[C@H]1CN(/C(=N\C#N)Nc2cccc(OC(F)F)c2)N=C1c1ccc(Cl)c(Cl)c1`, the figure is 111. As for `CN1CCN(c2nc(C3=C(c4c[nH]c5ccccc45)C(=O)NC3=O)c3ccccc3n2)CC1` [Sotrastaurin (AEB071)], the figure is 95.2 ± 3.4. As for `O=C(/C=C/c1ccc(O)cc1)CC(=O)/C=C/c1ccc(O)cc1` [bis-demethoxycurcumin], the figure is 93.2.
